Assay results taken from the supplement of paper PMC8728848.
Many of the other results were omitted from the sample, so the strongest signals are more common in it than they were.

How the values were obtained:
Assay in all cases: glycan array binding signal (z-score within array); higher = stronger binding
Conditions in all cases: glycan notation: IUPAC condensed, linker removed
[1] = biological target: Fuc(a1-2)Gal(b1-3)GalNAc(b1-3)Gal(a1-4)Gal(b1-4)Glc
Outline: (§1)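 From the Consortium for Functional Glycomics database, 3228 arrays were curated, keeping only those whose protein sequence was available. Binding is given as a within-array Z-score averaged across arrays sharing a protein sequence and across linkers. Negative Z-scores can be read as non-binding.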

[2] = biological target: Fuc(a1-2)Gal(b1-3)GlcNAc(b1-3)[Neu5Ac(a2-6)Gal(b1-4)GlcNAc(b1-6)]Gal(b1-4)Glc
Outline: as §1

[3] = biological target: Fuc(a1-2)Gal(b1-3)[Fuc(a1-4)]GlcNAc(b1-2)Man(a1-3)[Fuc(a1-2)Gal(b1-3)[Fuc(a1-4)]GlcNAc(b1-2)Man(a1-6)]Man(b1-4)GlcNAc(b1-4)[Fuc(a1-6)]GlcNAc(b1-4)[Fuc(a1-6)]GlcNAc
Outline: as §1

[4] = biological target: Fuc(a1-2)Gal(b1-4)[Fuc(a1-3)]GlcNAc(b1-3)GalNAc
Outline: as §1

[5] = biological target: Fuc(a1-2)Gal6S(b1-3)GlcNAc6S
Outline: as §1

[6] = biological target: Fuc(a1-2)[Gal(a1-3)]Gal(b1-4)[Fuc(a1-3)]Glc
Outline: as §1

[7] = biological target: Fuc(a1-2)[Gal(a1-4)]Gal(b1-4)GlcNAc
Outline: as §1

[8] = biological target: Fuc(a1-2)[GalNAc(a1-3)]Gal(b1-3)GalNAc(b1-3)Gal(a1-4)Gal(b1-4)Glc
Outline: as §1

[9] = biological target: Fuc(a1-2)[GalNAc(a1-3)]Gal(b1-4)GlcNAc(b1-3)Gal(b1-4)GlcNAc(b1-3)Gal(b1-4)GlcNAc
Outline: as §1

[10] = biological target: Fuc(a1-2)[GalNAc(a1-3)]Gal(b1-4)GlcNAc(b1-3)GalNAc
Outline: as §1

[11] = biological target: Fuc(a1-2)[GalNAc(a1-3)]Gal(b1-4)[Fuc(a1-3)]GlcNAc(b1-3)GalNAc
Outline: as §1

[12] = biological target: Fuc(a1-3)[Gal(b1-4)]GlcNAc(b1-2)Man
Outline: as §1

[13] = biological target: Fuc(a1-3)[Gal3S(b1-4)]GlcNAc
Outline: as §1

[14] = biological target: Fuc(a1-3)[GalNAc(b1-4)]GlcNAc
Outline: as §1

Fuc(a1-4)GlcNAc = biological target: Fuc(a1-4)GlcNAc
Outline: as §1

Gal(b1-3)GalNAc(b1-3)Gal = biological target: Gal(b1-3)GalNAc(b1-3)Gal
Outline: as §1

[15] = biological target: Gal(b1-3)GlcNAc(b1-3)Gal(b1-4)[Fuc(a1-3)]GlcNAc
Outline: as §1

[16] = biological target: Gal(b1-3)[Neu5Ac(b2-6)]GalNAc
Outline: as §1

Gal(b1-4)Glc6S = biological target: Gal(b1-4)Glc6S
Outline: as §1

[17] = biological target: Gal(b1-4)GlcNAc(b1-3)Gal(b1-3)GlcNAc
Outline: as §1

[18] = biological target: Gal(b1-4)GlcNAc(b1-3)Gal(b1-4)GlcNAc(b1-2)[Gal(b1-4)GlcNAc(b1-3)Gal(b1-4)GlcNAc(b1-6)]Man(a1-6)[Gal(b1-4)GlcNAc(b1-3)Gal(b1-4)GlcNAc(b1-2)Man(a1-3)]Man(b1-4)GlcNAc(b1-4)GlcNAc
Outline: as §1

[19] = biological target: Gal(b1-4)GlcNAc(b1-3)Gal(b1-4)[Fuc(a1-3)]GlcNAc(b1-3)Gal(b1-4)[Fuc(a1-3)]GlcNAc
Outline: as §1

[20] = biological target: Gal(b1-4)GlcNAc(b1-3)[Gal(b1-4)GlcNAc(b1-6)]Gal(b1-4)GlcNAc
Outline: as §1

[21] = biological target: Gal(b1-4)GlcNAc(b1-3)[GlcNAc(b1-6)]Gal(b1-4)GlcNAc
Outline: as §1

Gal(b1-6)Gal = biological target: Gal(b1-6)Gal
Outline: as §1

Gal3S(b1-4)Glc = biological target: Gal3S(b1-4)Glc
Outline: as §1

Gal3S6S(b1-4)GlcNAc6S = biological target: Gal3S6S(b1-4)GlcNAc6S
Outline: as §1

GalNAc(b1-3)Gal = biological target: GalNAc(b1-3)Gal
Outline: as §1

[22] = biological target: GalNAc(b1-3)Gal(a1-4)Gal(b1-4)GlcNAc
Outline: as §1

GalNAc(b1-6)GalNAc = biological target: GalNAc(b1-6)GalNAc
Outline: as §1

[23] = biological target: GlcNAc(b1-3)Gal(b1-4)GlcNAc(b1-3)Gal(b1-4)GlcNAc(b1-2)[GlcNAc(b1-3)Gal(b1-4)GlcNAc(b1-3)Gal(b1-4)GlcNAc(b1-6)]Man(a1-6)[GlcNAc(b1-3)Gal(b1-4)GlcNAc(b1-3)Gal(b1-4)GlcNAc(b1-2)Man(a1-3)]Man(b1-4)GlcNAc(b1-4)[Fuc(a1-6)]GlcNAc
Outline: as §1

[24] = biological target: GlcNAc(b1-3)Gal(b1-4)GlcNAc(b1-3)Gal(b1-4)GlcNAc(b1-3)Gal(b1-4)GlcNAc(b1-2)Man(a1-3)[GlcNAc(b1-3)Gal(b1-4)GlcNAc(b1-3)Gal(b1-4)GlcNAc(b1-3)Gal(b1-4)GlcNAc(b1-2)Man(a1-6)]Man(b1-4)GlcNAc(b1-4)GlcNAc
Outline: as §1

[25] = biological target: GlcNAc(b1-3)Gal(b1-4)GlcNAc(b1-3)Gal(b1-4)GlcNAc(b1-3)Gal(b1-4)GlcNAc(b1-3)Gal(b1-4)GlcNAc(b1-2)Man(a1-3)[GlcNAc(b1-3)Gal(b1-4)GlcNAc(b1-3)Gal(b1-4)GlcNAc(b1-3)Gal(b1-4)GlcNAc(b1-3)Gal(b1-4)GlcNAc(b1-2)Man(a1-6)]Man(b1-4)GlcNAc(b1-4)[Fuc(a1-6)]GlcNAc
Outline: as §1

[26] = biological target: GlcNAc(b1-3)[GlcNAc(b1-6)]Gal(b1-4)GlcNAc
Outline: as §1

Kdn(a2-3)Gal(b1-3)GalNAc = biological target: Kdn(a2-3)Gal(b1-3)GalNAc
Outline: as §1

Man(a1-3)[Man(a1-6)]Man = biological target: Man(a1-3)[Man(a1-6)]Man
Outline: as §1

[27] = biological target: Man(a1-3)[Man(a1-6)]Man(a1-6)[Man(a1-3)]Man
Outline: as §1

Man(a1-6)Man = biological target: Man(a1-6)Man
Outline: as §1

[28] = biological target: Neu5Ac(a2-3)Gal(b1-3)]Neu5Ac(a2-3)Gal(b1-4)]GlcNAc
Outline: as §1

Neu5Ac(a2-3)Gal(b1-4)Glc = biological target: Neu5Ac(a2-3)Gal(b1-4)Glc
Outline: as §1

[29] = biological target: Neu5Ac(a2-3)Gal(b1-4)GlcNAc(b1-3)Gal
Outline: as §1

[30] = biological target: Neu5Ac(a2-3)Gal(b1-4)GlcNAc(b1-3)Gal(b1-4)[Fuc(a1-3)]GlcNAc
Outline: as §1

[31] = biological target: Neu5Ac(a2-3)Gal(b1-4)GlcNAc(b1-3)GalNAc
Outline: as §1

[32] = biological target: Neu5Ac(a2-3)Gal(b1-4)[Fuc(a1-3)]GlcNAc(b1-3)Gal(b1-4)GlcNAc
Outline: as §1

[33] = biological target: Neu5Ac(a2-3)Gal(b1-4)[Fuc(a1-3)]GlcNAc(b1-3)GalNAc
Outline: as §1

[34] = biological target: Neu5Ac(a2-3)[GalNAc(b1-4)]Gal(b1-4)GlcNAc(b1-3)GalNAc
Outline: as §1

[35] = biological target: Neu5Ac(a2-6)Gal(b1-4)GlcNAc
Outline: as §1

[36] = biological target: Neu5Ac(a2-6)Gal(b1-4)GlcNAc(b1-2)Man(a1-3)[GlcNAc(b1-2)Man(a1-6)]Man(b1-4)GlcNAc(b1-4)GlcNAc
Outline: as §1

[37] = biological target: Neu5Ac(a2-6)Gal(b1-4)GlcNAc(b1-3)Gal(b1-4)GlcNAc(b1-3)[Neu5Ac(a2-6)Gal(b1-4)GlcNAc(b1-3)Gal(b1-4)GlcNAc(b1-6)]GalNAc
Outline: as §1

[38] = biological target: Neu5Ac(a2-6)Gal(b1-4)GlcNAc(b1-3)Gal(b1-4)GlcNAc(b1-6)[Gal(b1-3)]GalNAc
Outline: as §1

[39] = biological target: Neu5Ac(a2-8)Neu5Ac(a2-3)Gal(b1-4)GlcNAc
Outline: as §1

[40] = biological target: Neu5Ac(a2-8)Neu5Ac(a2-8)Neu5Ac(a2-3)Gal(b1-4)Glc
Outline: as §1

[41] = biological target: Neu5Gc(a2-3)Gal(b1-4)GlcNAc
Outline: as §1

[42] = biological target: Neu5Gc(a2-8)Neu5Ac(a2-3)Gal(b1-4)GlcNAc
Outline: as §1

B1: GS13814A-bth-462-26-462 (Bacteroides thetaiotaomicron) (protein)
chain: DDRDNLMVNDQIGLLHSTYTETEIFRGMDTPYQLFVIKSGKGKQETEVSISVDETVLQSYNTDNGTSIQLLPSDCYTILQPALRLNDSDYRKAFDIKWNADRLSDLLSTGKEYGLPIQMSVVQNFISADDERLKTIIVPTIKEPYLQMDVPGMSPVTDFMPTFGDLNERELFVKIRTNYSNDEDISFQIEVDPQLVIDYNTAHGTAYKMLPESSFTVDNKGVILTGMKETFIKIKYHKKGLIPEEGTYLFGDYVLPLRITSVSKYGISPDAASKLYTVKFQPDPIDKKGWSVIDFNNCCTQDGGWYLNMGWGVESLIDNNPGTQWLCRWDVKEPLPYYFVFDMGKEYTLFRFGFANPVAPAAHVWAGTSKAGYVEASIDNENWVKLKDWTSPKIGEPNVNMDVPATQARYIRFVITDTYPTYDGLRVSLGEVYAWGM
B1 was tested, and the “glycan array binding signal (z-score)” value [1] was -0.308, the “glycan array binding signal (z-score)” value [2] was -0.718 and the “glycan array binding signal (z-score)” value [3] was 0.703. For the same binder, the “glycan array binding signal (z-score)” value [4] was 2.19, the “glycan array binding signal (z-score)” value [5] was 3.15 and the “glycan array binding signal (z-score)” value [6] was 0.027. For the same binder, the “glycan array binding signal (z-score)” value [7] was 1.11, the “glycan array binding signal (z-score)” value [8] was 1.01 and the “glycan array binding signal (z-score)” value [9] was -0.363. For the same binder, the “glycan array binding signal (z-score)” value [10] was -0.276, the “glycan array binding signal (z-score)” value [11] was 2.42 and the “glycan array binding signal (z-score)” value [12] was 0.981. For the same binder, the “glycan array binding signal (z-score)” value [13] was 1.23, the “glycan array binding signal (z-score)” value [14] was 2.12 and the “glycan array binding signal (z-score)” value (Fuc(a1-4)GlcNAc) was 14.3. For the same binder, the “glycan array binding signal (z-score)” value (Gal(b1-3)GalNAc(b1-3)Gal) was 0.61, the “glycan array binding signal (z-score)” value [15] was 0.725 and the “glycan array binding signal (z-score)” value [16] was -0.165. The “glycan array binding signal (z-score)” value (Gal(b1-4)Glc6S) was -0.019, the “glycan array binding signal (z-score)” value [17] was -0.895 and the “glycan array binding signal (z-score)” value [18] was -0.241. The “glycan array binding signal (z-score)” value [19] was 0.104, the “glycan array binding signal (z-score)” value [20] was -0.298 and the “glycan array binding signal (z-score)” value [21] was -0.604. The “glycan array binding signal (z-score)” value (Gal(b1-6)Gal) was 0.332, the “glycan array binding signal (z-score)” value (Gal3S(b1-4)Glc) was -0.952 and the “glycan array binding signal (z-score)” value (Gal3S6S(b1-4)GlcNAc6S) was 2.45. The “glycan array binding signal (z-score)” value (GalNAc(b1-3)Gal) was -0.506, the “glycan array binding signal (z-score)” value [22] was 2.74 and the “glycan array binding signal (z-score)” value (GalNAc(b1-6)GalNAc) was -0.44. For the same binder, the “glycan array binding signal (z-score)” value [23] was 0.296, the “glycan array binding signal (z-score)” value [24] was -0.256 and the “glycan array binding signal (z-score)” value [25] was 1.41. The “glycan array binding signal (z-score)” value [26] was -0.285, the “glycan array binding signal (z-score)” value (Kdn(a2-3)Gal(b1-3)GalNAc) was 0.216 and the “glycan array binding signal (z-score)” value (Man(a1-3)[Man(a1-6)]Man) was 0.087. For the same binder, the “glycan array binding signal (z-score)” value [27] was -1, the “glycan array binding signal (z-score)” value (Man(a1-6)Man) was 0.563 and the “glycan array binding signal (z-score)” value [28] was 2.12. The “glycan array binding signal (z-score)” value (Neu5Ac(a2-3)Gal(b1-4)Glc) was 2.85, the “glycan array binding signal (z-score)” value [29] was -0.359 and the “glycan array binding signal (z-score)” value [30] was -1.35. For the same binder, the “glycan array binding signal (z-score)” value [31] was -0.818, the “glycan array binding signal (z-score)” value [32] was 2.69 and the “glycan array binding signal (z-score)” value [33] was 2.14. For the same binder, the “glycan array binding signal (z-score)” value [34] was -1.22, the “glycan array binding signal (z-score)” value [35] was -0.069 and the “glycan array binding signal (z-score)” value [36] was 0.48. For the same binder, the “glycan array binding signal (z-score)” value [37] was -1.35, the “glycan array binding signal (z-score)” value [38] was -0.806 and the “glycan array binding signal (z-score)” value [39] was -1.27. For the same binder, the “glycan array binding signal (z-score)” value [40] was -1.35, the “glycan array binding signal (z-score)” value [41] was 1.47 and the “glycan array binding signal (z-score)” value [42] was -0.879.
